From PubChem BioAssay
Records with an inconclusive call do not appear. The source made the active and inactive calls.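 How the source made its calls, unless noted: active means GFP signal, as percent of the solvent control, above the screen mean plus 3 SD, about 149; inconclusive means no reading because the compound's own fluorescence upset strain identification; inactive means the rest.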

Assays:
[1] = yeast TOR pathway RPL19A-GFP modulators, primary screen, cell-based, S. cerevisiae, multiplex flow cytometry (AID 1862; in the data active means percent of DMSO control GFP below about 86%;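 further: lower values mimic rapamycin by blocking the RPL19A rise seen in DMSO cells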); settings: S. cerevisiae RPL19A-GFP strain, flow cytometry fluorescence, 3 h; at 10 µM; stronger effect = lower value
[2] = modulators of MEP2-GFP levels in yeast, primary screen, S. cerevisiae, multiplex flow cytometry (AID 1867;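 active means GFP response, as percent of the DMSO control, above the screen-wide mean plus 3 SD, about 139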;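 further: median GFP channel fluorescence of barcode-gated MEP2-GFP cells measured by flow cytometry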); settings: S. cerevisiae MEP2-GFP strain, 3 h, at 10 µM, stronger effect = higher value, 100% means same as DMSO wells
[3] = modulators of CIT2-GFP expression in yeast, primary screen, S. cerevisiae, GFP fusion, multiplex flow cytometry (AID 1870;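 active means percent response above a set limit, the screen-wide mean plus 3 SD, cut at about 130% in these data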;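 further: barcoded CIT2-GFP strain pooled with four other GFP strains with rapamycin as positive control; median GFP fluorescence per well over plate mean of DMSO wells so 100% = DMSO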); settings: 3 h, at 10 µM, stronger effect = higher value
[4] = modulators of LAP4-GFP expression in yeast, primary screen, S. cerevisiae, multiplex flow cytometry (AID 1873); settings: 3 h, at 10 µM, stronger effect = higher value
[5] = modulators of AGP1-GFP expression in yeast TOR pathway, primary screen, cell-based, multiplex flow cytometry, S. cerevisiae (AID 1887;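 active means GFP signal above the screen-wide mean plus 3 SD, that is over about 124.5% of the solvent control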;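 further: AGP1-GFP fusion strain of S. cerevisiae within a five-strain barcoded multiplex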); settings: 3 h, at 10 µM, stronger effect = higher value
[6] = inhibitors of CD8+ T cell-vesicle binding, pilot screen, LFA-1/ICAM-1 modulator project, MLPCN validation set, flow cytometry (AID 2523;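 active means response below a set limit, under 55% cells CD8-positive and vesicle-bound, and CD8 cells' 90th-percentile brightness under 279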;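 on vesicle binding response: mean PE anti-B7-1 fluorescence of CD8+ cells relative to row control; 100% = QL9-loaded vesicles with DMSO vehicle in the same plate row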); settings: 2C mouse CD8+ T cells, at 7 µM, stronger effect = lower value; double positive events: measured here: CD8+/vesicle+ event percentage
[7] = target: Integrin beta-1 (Homo sapiens) + Integrin alpha-4 (Homo sapiens) (UniProt P13612+P05556); assay: inhibition of HUTS-21 binding to VLA-4, pilot screen, VLA-4 allosteric modulator project, U937 cells, HUTS-21 mAb, flow cytometry, validation set (AID 2674;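 active means inhibition above 50%, about 3 SD of the validation set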;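 further: antibody binding induced by the VLA-4 ligand LDV present at three times its Kd; 0% = LDV ligand with antibody and no compound and 100% = antibody without LDV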); settings: HUTS-21 LIBS mAb binding, at 6.7 µM, stronger effect = higher value, binding induced by LDV ligand
Sequence of Integrin beta-1 (Homo sapiens) + Integrin alpha-4 (Homo sapiens) (P05556 whole entry, looked up): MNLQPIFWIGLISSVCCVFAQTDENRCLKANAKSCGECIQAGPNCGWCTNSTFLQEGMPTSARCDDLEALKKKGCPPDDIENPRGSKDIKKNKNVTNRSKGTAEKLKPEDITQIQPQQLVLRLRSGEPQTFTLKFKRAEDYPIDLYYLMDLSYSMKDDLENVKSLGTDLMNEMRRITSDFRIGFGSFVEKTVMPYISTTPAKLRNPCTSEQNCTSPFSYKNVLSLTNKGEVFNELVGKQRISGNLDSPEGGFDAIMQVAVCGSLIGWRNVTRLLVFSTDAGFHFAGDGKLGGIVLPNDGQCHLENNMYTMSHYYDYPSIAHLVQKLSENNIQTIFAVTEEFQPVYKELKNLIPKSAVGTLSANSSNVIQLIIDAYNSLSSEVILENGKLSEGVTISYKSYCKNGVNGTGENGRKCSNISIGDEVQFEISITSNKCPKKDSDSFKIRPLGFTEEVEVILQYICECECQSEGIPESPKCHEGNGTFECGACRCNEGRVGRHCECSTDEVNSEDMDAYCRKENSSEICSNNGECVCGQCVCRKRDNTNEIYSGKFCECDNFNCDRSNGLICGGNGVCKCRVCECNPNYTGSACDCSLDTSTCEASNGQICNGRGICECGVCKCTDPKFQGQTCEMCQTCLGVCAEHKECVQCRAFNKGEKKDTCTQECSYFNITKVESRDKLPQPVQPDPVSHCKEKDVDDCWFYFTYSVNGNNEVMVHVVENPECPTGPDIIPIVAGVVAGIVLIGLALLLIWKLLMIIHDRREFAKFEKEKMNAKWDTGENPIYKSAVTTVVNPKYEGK
Sequence of Integrin beta-1 (Homo sapiens) + Integrin alpha-4 (Homo sapiens) (P13612 whole entry, looked up): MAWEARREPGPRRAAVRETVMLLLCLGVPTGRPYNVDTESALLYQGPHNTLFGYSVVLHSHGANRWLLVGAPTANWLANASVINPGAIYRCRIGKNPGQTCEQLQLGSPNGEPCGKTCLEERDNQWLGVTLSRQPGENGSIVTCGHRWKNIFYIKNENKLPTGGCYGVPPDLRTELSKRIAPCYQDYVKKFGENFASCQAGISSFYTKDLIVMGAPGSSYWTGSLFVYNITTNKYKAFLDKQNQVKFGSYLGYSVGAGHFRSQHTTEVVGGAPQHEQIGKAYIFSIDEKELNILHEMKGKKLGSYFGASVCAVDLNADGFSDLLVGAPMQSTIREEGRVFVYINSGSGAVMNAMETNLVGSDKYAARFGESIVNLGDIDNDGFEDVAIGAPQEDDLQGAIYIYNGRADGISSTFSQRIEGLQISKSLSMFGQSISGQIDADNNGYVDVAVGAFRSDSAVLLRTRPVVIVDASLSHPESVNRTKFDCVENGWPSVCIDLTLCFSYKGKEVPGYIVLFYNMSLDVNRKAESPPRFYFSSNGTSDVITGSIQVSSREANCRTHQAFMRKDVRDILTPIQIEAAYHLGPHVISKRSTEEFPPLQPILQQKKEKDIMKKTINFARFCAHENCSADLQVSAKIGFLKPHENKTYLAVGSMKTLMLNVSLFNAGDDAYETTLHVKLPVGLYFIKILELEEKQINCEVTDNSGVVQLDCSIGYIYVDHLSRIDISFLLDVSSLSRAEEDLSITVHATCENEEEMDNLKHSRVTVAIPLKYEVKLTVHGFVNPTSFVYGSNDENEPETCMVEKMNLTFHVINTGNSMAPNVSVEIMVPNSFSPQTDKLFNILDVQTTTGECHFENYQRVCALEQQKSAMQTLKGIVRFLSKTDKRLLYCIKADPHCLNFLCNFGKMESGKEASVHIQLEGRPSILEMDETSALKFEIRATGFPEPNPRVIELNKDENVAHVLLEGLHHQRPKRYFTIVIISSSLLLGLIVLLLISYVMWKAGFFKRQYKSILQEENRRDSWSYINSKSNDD

[8] = superoxide lowering in aged yeast cells, pilot screen, validation compound set (AID 2706;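 active means superoxide response below 65% of plate, a cut near 3 SD across the whole screen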;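 further: yeast exposed to compound for one week at 30 degrees C before staining; 100% = mean of all compound wells on the same plate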); settings: S. cerevisiae aging, superoxide DHE fluorescence; at 10 µM, stronger effect = lower value
[9] = target: Beta-adrenergic receptor kinase 1 (Homo sapiens) (UniProt P25098); assay: GRK2 binders displacing RNA aptamer, biochemical, validation, human GRK2, bead flow cytometry (AID 488806;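 active means aptamer binding inhibition above 30%, about 3 SD of noise from non-fluorescent compounds; inactive means inhibition at or below 30%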); settings: bead-bound GRK2, FAM-aptamer displacement, at 10 µM, stronger effect = higher value
Sequence of Beta-adrenergic receptor kinase 1 (Homo sapiens) (P25098 whole entry, looked up): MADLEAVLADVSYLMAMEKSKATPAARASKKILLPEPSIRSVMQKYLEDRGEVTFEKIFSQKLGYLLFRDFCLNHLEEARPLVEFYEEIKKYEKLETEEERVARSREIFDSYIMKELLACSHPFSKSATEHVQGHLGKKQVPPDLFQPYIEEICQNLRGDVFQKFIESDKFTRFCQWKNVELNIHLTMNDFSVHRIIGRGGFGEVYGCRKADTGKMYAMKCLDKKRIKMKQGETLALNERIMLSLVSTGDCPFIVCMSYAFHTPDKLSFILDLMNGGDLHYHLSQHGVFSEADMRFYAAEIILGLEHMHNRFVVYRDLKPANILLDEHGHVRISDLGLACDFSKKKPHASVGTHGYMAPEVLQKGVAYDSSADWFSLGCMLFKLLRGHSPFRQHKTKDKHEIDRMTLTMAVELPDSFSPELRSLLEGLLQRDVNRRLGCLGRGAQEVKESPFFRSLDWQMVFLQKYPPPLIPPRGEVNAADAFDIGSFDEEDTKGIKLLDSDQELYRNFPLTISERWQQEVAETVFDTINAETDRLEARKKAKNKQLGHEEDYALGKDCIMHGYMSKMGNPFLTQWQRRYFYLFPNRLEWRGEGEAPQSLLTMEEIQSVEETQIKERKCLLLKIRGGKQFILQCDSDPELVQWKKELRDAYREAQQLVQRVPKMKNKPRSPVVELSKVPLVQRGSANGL

[10] = target: AP-2 complex subunit beta (Homo sapiens) (UniProt P63010); assay: inhibitors of arrestin peptide binding to AP2, pilot screen, biochemical, validation set, GST-AP2 beads, flow cytometry (AID 504541;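 active means inhibition above 54%, about 3 SD of non-fluorescent compounds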;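 further: AP2 carries R879A mutation and is captured from E. coli lysate; bead-bound FITC arrestin peptide fluorescence measuring arrestin peptide binding to AP2; 0% = DMSO wells and 100% = excess unlabeled arrestin peptide control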); settings: FITC arrestin peptide, at 10 µM, stronger effect = higher value, AP2 beta2 appendage fragment, R879A mutant
Sequence of AP-2 complex subunit beta (Homo sapiens) (P63010 whole entry, looked up, the tested form may be a part, one chain of several): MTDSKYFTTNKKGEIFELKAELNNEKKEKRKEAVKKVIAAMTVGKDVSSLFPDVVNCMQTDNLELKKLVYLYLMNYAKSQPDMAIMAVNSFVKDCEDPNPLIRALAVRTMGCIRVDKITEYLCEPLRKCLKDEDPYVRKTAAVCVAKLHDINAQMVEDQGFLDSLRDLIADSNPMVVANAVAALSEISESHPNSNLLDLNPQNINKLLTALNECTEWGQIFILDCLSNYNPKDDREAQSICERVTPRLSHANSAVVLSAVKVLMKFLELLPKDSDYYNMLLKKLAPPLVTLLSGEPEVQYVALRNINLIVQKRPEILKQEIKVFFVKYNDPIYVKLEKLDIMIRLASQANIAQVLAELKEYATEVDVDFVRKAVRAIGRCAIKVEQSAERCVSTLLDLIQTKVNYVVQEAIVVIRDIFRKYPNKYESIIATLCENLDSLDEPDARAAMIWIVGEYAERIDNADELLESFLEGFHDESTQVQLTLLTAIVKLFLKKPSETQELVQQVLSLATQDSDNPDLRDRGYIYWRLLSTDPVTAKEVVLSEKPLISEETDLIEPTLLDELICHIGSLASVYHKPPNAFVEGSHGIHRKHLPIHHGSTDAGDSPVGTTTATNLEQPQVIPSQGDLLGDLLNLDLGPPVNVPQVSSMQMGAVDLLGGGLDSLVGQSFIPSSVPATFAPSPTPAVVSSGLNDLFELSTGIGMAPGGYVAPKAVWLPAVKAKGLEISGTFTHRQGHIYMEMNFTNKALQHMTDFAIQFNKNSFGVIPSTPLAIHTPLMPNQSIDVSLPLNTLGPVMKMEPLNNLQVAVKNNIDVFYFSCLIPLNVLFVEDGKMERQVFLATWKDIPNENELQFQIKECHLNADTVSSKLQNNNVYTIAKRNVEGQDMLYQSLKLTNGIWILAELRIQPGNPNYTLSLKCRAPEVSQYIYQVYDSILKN

[11] = yeast V-ATPase proton transport modulators, S. cerevisiae, pHLuorin, HTS validation (AID 504600; in the data active means response above about 15%;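 further: plate controls were DMSO for no effect and reference compound for full effect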); settings: S. cerevisiae pHLuorin cytosolic pH, at 10 µM, stronger effect = higher value
[12] = test system: anti-desmoglein-3 scFv antibody binding to human DSG3; assay: inhibitors of anti-DSG3 scFv binding to DSG3, pilot screen, biochemical, validation compound set, bead-based, flow cytometry (AID 588368;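 active means binding below the plate cutoff, the plate median minus 3 SD, with a reading above zero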;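 further: signal is the median channel fluorescence of bead-bound GFP antibody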); settings: Protein G beads, DSG3-Fc, scFv-GFP binding, at 10 µM, stronger effect = lower value
[13] = inhibitors of fungal efflux pumps CDR1, CDR2, MDR1, pilot screen, validation compound set, multiplex, phenotypic (AID 588506;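 active means efflux inhibition above 0.42, the validation set average plus 4 SD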;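 further: Nile Red retained in cells so higher fluorescence means more efflux inhibition; 0 = negative control wells and 1 = enniatin B 25 µM full block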); settings: S. cerevisiae pump-expressing triplex, Nile Red efflux flow cytometry; at 10 µM; stronger effect = higher value; the pumps come from Candida albicans
[14] = target: ATP-binding cassette sub-family B member 6 (Homo sapiens) (UniProt Q9NP58); assay: ABCB6 transporter inhibitors, pilot screen, K562-ABCB6 cells, flow cytometry, validation set (AID 588550;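 active means inhibition above the screen-wide mean plus 3 SD, about 51%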;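 further: 0% = DMSO wells and 100% = benzethonium chloride 70 µM positive control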); settings: K562-ABCB6 porphyrin accumulation, 1 h, at 10 µM, stronger effect = higher value
Sequence of ATP-binding cassette sub-family B member 6 (Homo sapiens) (Q9NP58 whole entry, looked up): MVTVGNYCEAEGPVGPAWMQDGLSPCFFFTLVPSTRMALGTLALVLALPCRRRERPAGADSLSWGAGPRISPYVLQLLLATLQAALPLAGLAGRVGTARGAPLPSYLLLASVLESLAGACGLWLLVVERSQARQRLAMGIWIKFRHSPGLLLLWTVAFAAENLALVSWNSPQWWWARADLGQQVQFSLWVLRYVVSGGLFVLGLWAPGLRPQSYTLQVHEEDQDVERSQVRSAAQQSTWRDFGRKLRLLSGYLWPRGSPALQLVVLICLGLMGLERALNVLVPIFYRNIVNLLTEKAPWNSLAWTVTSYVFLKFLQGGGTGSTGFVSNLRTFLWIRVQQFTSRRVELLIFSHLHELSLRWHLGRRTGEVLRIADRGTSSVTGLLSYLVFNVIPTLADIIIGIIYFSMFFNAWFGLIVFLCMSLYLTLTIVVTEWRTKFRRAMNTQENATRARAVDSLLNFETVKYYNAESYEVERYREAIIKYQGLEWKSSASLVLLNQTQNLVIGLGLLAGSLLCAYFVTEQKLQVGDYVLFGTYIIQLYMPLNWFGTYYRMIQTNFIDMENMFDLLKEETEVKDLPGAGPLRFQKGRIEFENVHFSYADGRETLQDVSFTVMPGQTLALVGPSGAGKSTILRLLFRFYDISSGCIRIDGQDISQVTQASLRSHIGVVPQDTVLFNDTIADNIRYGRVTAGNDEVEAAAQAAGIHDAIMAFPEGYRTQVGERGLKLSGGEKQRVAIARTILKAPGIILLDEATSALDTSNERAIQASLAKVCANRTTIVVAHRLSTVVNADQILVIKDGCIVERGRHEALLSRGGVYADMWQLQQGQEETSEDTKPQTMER

[15] = promoters of myeloid differentiation in arrested cells, primary screen, cell-based, GFP/MAC1 double positive, flow cytometry, validation set (AID 588685;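 active means differentiation response of at least 50%, scaled between solvent and reference control, from cells with both markers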;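 further: compound exposure lasts four days before antibody staining and flow analysis; 0% = DMSO wells and 100% = 5 µM fulvestrant positive control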); settings: ER-HoxA9 marrow cells, stronger effect = higher value, normalized: vehicle 0, fulvestrant 100

Structure (SMILES)	percent of DMSO control GFP [1]	GFP response vs DMSO [2]	percent response of DMSO control [3]	GFP response vs DMSO [4]	GFP response, % of DMSO [5]	double positive events [6]	vesicle binding response [6]	inhibition [7]	superoxide response (% of plate) [8]	aptamer binding inhibition [9]	inhibition [10]	response [11]	binding (% of control) [12]	efflux inhibition (fraction of control) [13]	inhibition [14]	differentiation response [15]
COc1ccc2oc(=O)c(C(=O)N3CCN(c4ccccc4)CC3)cc2c1	97.8% (inactive)	93.8% (inactive)	101% (inactive)	89.3% (inactive)	90.3% (inactive)	52.5%	130% (inactive)	12.8% (inactive)	110% (inactive)	2% (inactive)	10.5% (inactive)	-1.57% (inactive)	101% (inactive)	-0.54 (inactive)	10% (inactive)	25.6% (inactive)
Nc1ccc(N)c(C(=O)O)c1	100% (inactive)	99.9% (inactive)	110% (inactive)	85.3% (inactive)	90.3% (inactive)	50%	122% (inactive)	-3.04% (inactive)	79% (inactive)	92% (active)	92.2% (active)	-0.99% (inactive)	2.29% (active)	-0.24 (inactive)	8% (inactive)	-5.05% (inactive)
O=C(COc1ccccc1)N1CCN(c2ccccc2)CC1	102% (inactive)	104% (inactive)	103% (inactive)	100% (inactive)	97.8% (inactive)	53.2%	176% (inactive)	-3.97% (inactive)	94% (inactive)	2% (inactive)	5.07% (inactive)	-1.27% (inactive)	97.8% (inactive)	0.25 (inactive)	6% (inactive)	9.49% (inactive)
NCCCC(=O)O	97.8% (inactive)	99.9% (inactive)	95.9% (inactive)	103% (inactive)	96.7% (inactive)	57.8%	192% (inactive)	10.9% (inactive)	103% (inactive)	0% (inactive)	2.65% (inactive)	-1.76% (inactive)	99.8% (inactive)	0.94 (active)	-31% (inactive)	-13.1% (inactive)
COc1ccc(OC)c(-c2oc3ccccc3c(=O)c2O)c1	102% (inactive)	96.9% (inactive)	96.9% (inactive)	110% (inactive)	101% (inactive)	57%	182% (inactive)	-8.64% (inactive)	102% (inactive)	2% (inactive)	-1.44% (inactive)	5.05% (inactive)	97.5% (inactive)	-0.01 (inactive)	-4% (inactive)	-26% (inactive)
COc1ccc(C2NC(=O)c3ccccc3N2)cc1OC (stereo not given)	98.8% (inactive)	99.9% (inactive)	96.9% (inactive)	94.3% (inactive)	92.2% (inactive)	64.4%	117% (inactive)	10.9% (inactive)	108% (inactive)	5% (inactive)	3.03% (inactive)	1.73% (inactive)	95.1% (inactive)	0.06 (inactive)	11% (inactive)	-3.43% (inactive)
CCc1cc2c(=O)c(-c3nc4ccccc4n3C)coc2c(CN2CCN(C)CC2)c1O	107% (inactive)	107% (inactive)	110% (inactive)	101% (inactive)	100% (inactive)	49.7%	149% (inactive)	17.5% (inactive)	105% (inactive)	2% (inactive)	2.16% (inactive)	4.87% (inactive)	102% (inactive)	-0.54 (inactive)	7% (inactive)	-0.2% (inactive)
COc1ccc(CCNC(=O)C(=O)Nc2ccc3c(c2)OCO3)cc1OC	104% (inactive)	104% (inactive)	107% (inactive)	101% (inactive)	101% (inactive)	65.2%	220% (inactive)	-4.9% (inactive)	96.1% (inactive)	5% (inactive)	-11.2% (inactive)	6.72% (inactive)	94.1% (inactive)	-0.16 (inactive)	10% (inactive)	-1.82% (inactive)
Cc1ccccc1C(OCCN(C)C)c1ccccc1 (stereo not given)	101% (inactive)	98.9% (inactive)	102% (inactive)	85.3% (inactive)	94.6% (inactive)	51.2%	111% (inactive)	10.9% (inactive)	106% (inactive)	1% (inactive)	-8.71% (inactive)	9.28% (inactive)	98.7% (inactive)	0.03 (inactive)	4% (inactive)	-22.8% (inactive)
CCOc1cc2oc(=O)c3c(c2cc1Cl)CCC3	104% (inactive)	99.9% (inactive)	102% (inactive)	111% (inactive)	107% (inactive)	51.1%	165% (inactive)	-6.77% (inactive)	109% (inactive)	1% (inactive)	-15.2% (inactive)	-4.08% (inactive)	103% (inactive)	-0.05 (inactive)	6% (inactive)	-11.5% (inactive)
